± gives the standard deviation.
Columns and labels:
[1] = system: MILI (PIWIL2) piRISC loaded with piRNA #1 (26 nt); assay: pre-steady-state target cleavage rate (min^-1); guide: piRNA #1 5'p-UGAGGUAGUAGGUUGUAUAGUAUCCA; higher = faster piRNA-guided slicing of the target; conditions: auxiliary factor: 500 nM mouse GTSF1
Outline: (§1)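 Cleave-'n-Seq: a transcribed, DNA-blocked target RNA library (0.1 nM) was mixed with 1 nM active affinity-purified piRISC carrying one synthetic guide, with or without 500 nM GTSF1 partner protein, in HEPES–potassium acetate buffer at 33 °C for 0–8 or 0–960 min. Uncleaved targets were sequenced and normalised to depth and to weakly complementary targets. Three trials were pooled, and k3 was capped at 0.0001 min^-1. The pre-steady-state cleavage rate came from a burst-and-steady-state fit.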

[2] = system: EfPiwi piRISC loaded with piRNA #1 (26 nt); assay: pre-steady-state target cleavage rate (min^-1); auxiliary factor: 500 nM Ephydatia muelleri Gtsf1; guide: piRNA #1 5'p-UGAGGUAGUAGGUUGUAUAGUAUCCA; MIWI and MILI are mouse PIWI proteins and EfPiwi is from a freshwater sponge; tags in brackets are library labels; higher = faster piRNA-guided slicing of the target
Outline: as §1

Row | Sequence | pre-steady-state target cleavage rate [1] | pre-steady-state target cleavage rate [2]
1 | GGAGACGUAUACUAUACAACCUACUACCUCA | 0.193 ± 0.013 | 0.0356 ± 0.013
2 | GGAGAGGAAACUAUACAACCUACUACCUGA | 0.047 ± 0.014 | 0.0041 ± 0.0024
3 | GGAGACCAUACUAAACAACCUACUACCUCA | 0.153 ± 0.016 | 0.0127 ± 0.0048
4 | GGAGACGAUACUAUAGAACCUACUACCUCA | 0.184 ± 0.015 | 0.00433 ± 0.0017
5 | GGAGUGGAUACUAUACAUCCUACAACCUCA | 0.165 ± 0.014 | 0.00378 ± 0.0019
6 | GGAGUGAGAUACUAUACAACCUACUACCUCA | 0.189 ± 0.012 | 0.0362 ± 0.015
7 | GGAGACCUUACUAUACACCCUACUACCUCA | 0.058 ± 0.0099 | 0.00862 ± 0.0036
8 | GGAGUGGAUACUAUACAACCUACUACCGUCA | 0.0282 ± 0.006 | 0.00748 ± 0.0027
9 | GGAGAGGAUACAAUACAACGUACUACCUCA | 0.0139 ± 0.003 | 0.00326 ± 0.002
10 | GGAGAGGAUACUAUACAAUCUACUACCUCA | 0.129 ± 0.0097 | 0.0116 ± 0.0062
11 | GGAGUGGAUACUAUACAACGUUCUACCUCA | 0.00599 ± 0.0017 | 0.00461 ± 0.0022
12 | GGAGUGGAUAUCUAUACAACCUACUACCUCA | 0.0708 ± 0.0091 | 0.00883 ± 0.0052
13 | GGAGACCUAUCUAUACAACCUACUACCUUA | 0.103 ± 0.015 | 0.0739 ± 0.027
14 | GGAGACGAUACUAUUCAACCUACAACCUCA | 0.103 ± 0.013 | 0.0024 ± 0.0017
15 | GGAGACCUAAGAAUACAACCUACUACCUCA | 0.0112 ± 0.0044 | 0.00727 ± 0.0035
16 | GGAGAGGAUACUAUACAACGUACUACGUCA | 0.0115 ± 0.0029 | 0.00349 ± 0.0018
17 | GGAGUGGAUACUAUACAACCAUACUACCUCA | 0.00751 ± 0.003 | 0.00742 ± 0.0033
18 | GGAGUGGAUACAAUACAACGUACUACCUCA | 0.0223 ± 0.0023 | 0.00385 ± 0.0018
19 | GGAGACCUAACUAUACAAGCUACUACGUCA | 0.152 ± 0.033 | 0.004 ± 0.0035
20 | GGAGAGCUAACUAUACAACCUACUACCUCA | 0.137 ± 0.018 | 0.00909 ± 0.0042
21 | GGAGACGAAAGUAUACAACCUACUACCUCA | 0.108 ± 0.01 | 0.0104 ± 0.0056
22 | GGAGAGGAUACUAAACAACCUACUACCUGA | 0.0485 ± 0.011 | 0.00273 ± 0.0018
23 | GGAGAGGUUACUAUACAUCCUACUACCUCA | 0.191 ± 0.016 | 0.00567 ± 0.0029
24 | GGAGAGGAUACAAUACAACCUUCUACCUCA | 0.0148 ± 0.003 | 0.00307 ± 0.0023
25 | GGAGAGGAUUCUAUACAACGUACUACCUCA | 0.028 ± 0.0028 | 0.00249 ± 0.0021
26 | GGAGAGGAUACUAUGCAACCUACUACCUCA | 0.214 ± 0.011 | 0.242 ± 0.091
27 | GGAGACCUAUGAAUACAACCUACAUACCUCA | 0.00848 ± 0.0021 | < 0.0001
28 | GGAGUGGAUACUAUACAACCUACCACCUCA | 0.0748 ± 0.01 | 0.00271 ± 0.0014
29 | GGAGUGGAUACUAUACAACCUACUAACUCA | 0.018 ± 0.005 | 0.00991 ± 0.0043
30 | GGAGAGGAUACUAUACAUCCUACUACCACA | 0.0843 ± 0.016 | 0.00374 ± 0.0014

— the supplement of paper PMC10338343
